Laboratory results from PubChem BioAssay (NCATS).
Values joined by “and” are separate entries in the source; they are usually repeats but may differ in a detail not shown here. Equal entries are not always repeated. Results filed as inconclusive are left out. Active and inactive are the calls of the source. Unless noted, how the calls were made is not given here.

What was measured:
[1] = qHTS Assay for Identifying Gametocytocidal Compounds (AID 743244; active means well fitted curve in the direction sought with a large enough effect; an effect the other way counts as inactive or inconclusive;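 further: on the % scale 0 is the no-effect control and ±100 the full control effect; actives lower the fluorescent signal which means gametocytes are killed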); conditions: P. falciparum 3D7 stage III-V gametocytes, alamarBlue, 72 h; max response: hits give low values
Outline: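 Fluorescence at Ex 525/Em 598 nm, recorded 24 h after alamarBlue addition, reports residual metabolic activity of 3D7 gametocytes (stages III–V) following 72 h compound exposure at 37 °C, 5% CO2.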

[2] = Ebola virus entry assay, blue channel fluorescence
[3] = Ebola virus entry assay, ratio channel
[4] = qHTS for Activators of Parkin Expression: LOPAC Validation Assay (FLuc Reporter) (AID 720573; active means well fitted curve in the direction sought with a large enough effect; an effect the other way counts as inactive or inconclusive;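 further: 0% = DMSO and 100% = positive control compounds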)
Outline: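 Readout is FLuc luminescence from neuronal reporter cells (Parkin promoter, FLuc plus NLuc) after 24 h compound exposure in dose response. Values normalized to neutral DMSO and positive-control compounds.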

[5] = molecular target: T1, Hexokinase-4 (Homo sapiens) + Glucokinase regulatory protein (Homo sapiens) (UniProt P35557+Q14397); test: qHTS assay for inhibitors of recombinant human GCK-GKRP interaction: Diaphorase-coupled assay (AID 743205; active means well fitted curve in the direction sought with a large enough effect; an effect the other way counts as inactive or inconclusive)
T1 sequence (P35557 whole entry, looked up): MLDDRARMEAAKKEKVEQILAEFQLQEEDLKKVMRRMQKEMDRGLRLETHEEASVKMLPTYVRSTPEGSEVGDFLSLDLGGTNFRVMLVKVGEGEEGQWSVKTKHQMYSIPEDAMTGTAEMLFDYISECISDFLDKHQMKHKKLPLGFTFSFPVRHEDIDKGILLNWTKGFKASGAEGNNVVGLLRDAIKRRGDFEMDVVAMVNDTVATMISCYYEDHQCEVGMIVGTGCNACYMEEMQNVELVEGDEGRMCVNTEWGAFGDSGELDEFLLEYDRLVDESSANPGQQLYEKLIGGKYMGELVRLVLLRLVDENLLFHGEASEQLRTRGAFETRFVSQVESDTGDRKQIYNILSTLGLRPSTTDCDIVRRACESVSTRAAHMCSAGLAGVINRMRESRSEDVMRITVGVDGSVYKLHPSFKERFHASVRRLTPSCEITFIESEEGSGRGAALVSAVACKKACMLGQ
T1 sequence (Q14397 whole entry, looked up): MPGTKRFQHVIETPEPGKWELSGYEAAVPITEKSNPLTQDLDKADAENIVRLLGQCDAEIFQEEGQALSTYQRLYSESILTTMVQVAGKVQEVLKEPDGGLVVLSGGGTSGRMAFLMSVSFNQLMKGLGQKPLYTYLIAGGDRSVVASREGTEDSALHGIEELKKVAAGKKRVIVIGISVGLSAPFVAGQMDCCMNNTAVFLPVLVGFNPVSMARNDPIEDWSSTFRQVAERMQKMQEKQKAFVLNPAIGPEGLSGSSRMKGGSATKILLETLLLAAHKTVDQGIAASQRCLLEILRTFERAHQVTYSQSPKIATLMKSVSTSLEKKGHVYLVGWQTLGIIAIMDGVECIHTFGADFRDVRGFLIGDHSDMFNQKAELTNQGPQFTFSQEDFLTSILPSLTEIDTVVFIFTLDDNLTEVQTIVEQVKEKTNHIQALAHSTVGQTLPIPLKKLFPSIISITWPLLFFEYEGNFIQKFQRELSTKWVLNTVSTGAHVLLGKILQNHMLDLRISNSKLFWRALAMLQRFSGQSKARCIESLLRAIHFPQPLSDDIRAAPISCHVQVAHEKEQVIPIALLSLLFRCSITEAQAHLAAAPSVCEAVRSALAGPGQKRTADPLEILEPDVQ
Outline: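 Signal derives from resorufin generated by diaphorase, linked to GCK turnover of glucose (5 mM) and ATP (0.4 mM). Enzyme complex was added after a 20-minute compound preincubation and monitored for 30 minutes.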

[6] = molecular target: T1, Hexokinase-4 (Homo sapiens) + Glucokinase regulatory protein (Homo sapiens); test: qHTS assay for inhibitors of recombinant human GCK-GKRP interaction: ADP-Glo assay (AID 743206; active means well fitted curve in the direction sought with a large enough effect; an effect the other way counts as inactive or inconclusive;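 further: plate controls were DMSO plus enzyme for no effect and no enzyme for full effect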)
Outline: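 Pin-transferred compounds meet a 15 nM GST-GCK/15 nM FLAG-GKRP/2 uM S6P mix (dispense concentrations). ATP is then added to 0.4 mM final with 5 mM glucose, and the reaction runs 60 min at room temperature. ADP is quantified luminescently.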

[7] = qHTS assay for small molecule agonists of the antioxidant response element (ARE) signaling pathway measured by Nrf2-dependant transcriptional activity (AID 720636; active means well fitted curve in the direction sought with a large enough effect in the repeat runs; an effect the other way counts as inactive or inconclusive;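 further: HepG2 cells with an ARE-driven luciferase reporter; % of control where 0% means no effect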)
Outline: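 We exposed ARE-luc HepG2 cells, seeded in assay medium with 1% dialyzed FBS and allowed 6 hr to adhere, to test compounds overnight (16 hr, 37 C) before measuring luciferase with ONE-Glo.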

[8] = qHTS assay for small molecule antagonists of the retinoid-related orphan receptor gamma (ROR-gamma) signaling pathway - cell viability counter screen (AID 720652; active means well fitted curve in the direction sought with a large enough effect in the repeat runs; an effect the other way counts as inactive or inconclusive;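 further: CHO reporter cells with doxycycline-induced ROR-gamma expression; series mostly up to about 92 µM; compound exposure lasted 16 hr before ATP read; on the % scale 0 is the no-effect control and ±100 the full control effect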)
Outline: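 Steps: seed CHO cells bearing TET-inducible ROR and ROR response element-luciferase; rest 5 hr at 37 C; add compound, then doxycycline; incubate 16 hr; add CellTiter-Glo and read luminescence as ATP-based viability.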

[9] = qHTS assay for small molecule agonists of the antioxidant response element (ARE) signaling pathway measured by Nrf2-dependant transcriptional activity - cell viability counter screen (AID 720653; active means well fitted curve in the direction sought with a large enough effect in the repeat runs; an effect the other way counts as inactive or inconclusive; further: on the % scale 0 is the no-effect control and ±100 the full control effect); conditions: ARE-bla HepG2 viability, CellTiter-Glo ATP luminescence, 16 h; hits give low values
Outline: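 Cytotoxicity counter screen: intracellular ATP quantified by CellTiter-Glo luminescence in the same ARE-bla HepG2 plates, after 16 h compound exposure and a 2 h beta-lactamase substrate step.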

[10] = qHTS assay for cell viability of HEK293 cells (AID 743288; active means well fitted curve in the direction sought with a large enough effect; an effect the other way counts as inactive or inconclusive; further: on the % scale 0 is the no-effect control and ±100 the full control effect; nearly all actives have a fitted effect of over 50% in size); conditions: ATP luminescence (CellTiter-Glo), 18 h, hits give low values
Outline: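 HEK293, 18 h, 37 C, ATP luminescence. Cells at 2,000/well were allowed at least 5 h to settle before dosing; CellTiter-Glo developed 30 min at RT.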

c1ccc2c(c1)sc1ccccc12
inactive: max response [1] 5.76% | outcome [2] | outcome [3]

Cc1ncsc1CCCl
inactive: outcome [4] | outcome [5] | outcome [6] | max response [1] 5.08% and 26.9% | outcome [2] | outcome [3]

CC(C)C[C@H](NC(=O)CNC(=O)[C@H](Cc1ccc(O)cc1)NC(=O)[C@H](CO)NC(=O)[C@H](Cc1c[nH]c2ccccc12)NC(=O)[C@H](Cc1cnc[nH]1)NC(=O)[C@@H]1CCC(=O)N1)C(=O)N[C@@H](CCCN=C(N)N)C(=O)N1CCC[C@H]1C(=O)NCC(N)=O (stereo in doubt)
inactive: outcome [2] | outcome [3]

COc1c2c(cc3c1OCO3)CCN(C)C2
inactive: max response [1] 7.33% | outcome [2] | outcome [3]

Nc1ccc(N)c([N+](=O)[O-])c1
inactive: outcome [3]

COP(=S)(OC)Oc1ccc(SC)c(C)c1
inactive: outcome [7] | outcome [8] | max response [9] -8.21% and -17% | max response [1] -2.21% | max response [10] 2.92% and -23.3% | outcome [2] | outcome [3]

c1ccc(N2CCNCC2)cc1
inactive: outcome [2] | outcome [3]

CC(=O)NC1CCSC1=O (configuration not stated)
inactive: max response [1] -2.2% and 7.47% | outcome [2] | outcome [3]

CN1CCN(C(=O)C2CCCCC2)CC1
inactive: outcome [2] | outcome [3]

CCN[C@@H](C)Cc1ccccc1
inactive: max response [1] -4.1% | outcome [2] | outcome [3]

CC(C)NC(C)C
inactive: outcome [7] | outcome [8] | max response [9] -19.4% | max response [1] 15.3% | max response [10] 4.29% | outcome [2] | outcome [3]

CCOC(=O)C(O)c1ccccc1 (configuration not stated)
inactive: outcome [2] | outcome [3]

CCN[C@H](C)Cc1cccc(C(F)(F)F)c1
active: AC50 [2] 35.5 µM
inactive: max response [1] 16.7% | outcome [3]

CCOc1ccc(NS(=O)(=O)c2ccc(N)cc2)nn1
inactive: max response [1] 42.3% | outcome [2] | outcome [3]
